# Screens: PubChem, Broad Institute
# aSyn 5UTR act: Activators working through SNCA 5'UTR binding (MLPCN); alpha-synuclein 5'UTR reporter, activators screen; activity score, % (tested at 7.5 µM), hits read low; hit rate 7.1% among 300,000; in the data active = activity score below about -60%
# * = called active by the depositor. A selection follows.
SMILES,aSyn 5UTR act
Cc1ccc(NC(=S)N2CCCC2)cc1,-64*
Cc1ccc(NC(=O)c2ccc(NCCN)c([N+](=O)[O-])c2)cc1,-99*
COC(=O)c1ccc(COC(=O)c2ccc(SC)cc2OC)cc1,-115*
O=C(NNC(=O)c1ccccc1O)c1ccc(Br)cc1,-116*
COc1ccc2cc(C(=O)N3CCc4ccccc43)[nH]c2c1,-122*
CCCCC[C@H](O)/C=C/[C@@H]1[C@@H](C/C=C\CCCC(=O)OC)[C@@H](O)C[C@H]1O,44
Cc1nn(-c2ccc(Cl)nn2)c(=O)c2ccccc12,-89*
Cc1c(C(=O)NCc2cccnc2)sc2nc(-c3ccc(F)cc3)cn12,-144*
CC1=CN2C(=N)/C(=C/c3ccc(Sc4ccc(C)cc4)o3)C(=O)N=C2S1,-78*
CCOc1ccc(NC(=O)CSc2nncc(=O)[nH]2)cc1,-76*
COc1cc(/C=C/C(=O)NC(C)(C)C)ccc1OCc1ccccc1,59
O=C(c1cccs1)N1N=C(c2ccc(O)cc2)CC1c1ccccc1 (stereo not drawn),-72*
O=C(CN1C(=O)c2ccccc2S1(=O)=O)c1ccc(Cl)cc1Cl,78
COc1ccccc1-c1nnc(-c2ccc(N3CCOCC3)cc2)o1,-106*
CC(=O)Nc1ccc(-c2csc(Nc3ccc(Cl)cn3)n2)cc1,-127*
CCOC(=O)C1CCCN(C(=O)CCc2nnc(-c3ccc(C(C)=O)s3)o2)C1 (stereo not drawn),-134*
COc1ccc2cc3c(N)c(C(=O)N4CCCC4)sc3nc2c1,-189*
O=C(Nc1nc(-c2cccs2)cs1)c1ccc(S(=O)(=O)N2CCCC2)cc1,-96*
COc1ccc2ccccc2c1/C=N/Nc1cccc(C(=O)O)c1,-108*
CCC(C)NS(=O)(=O)c1ccc(NC(=O)C(Sc2ccccc2)c2ccccc2)cc1 (stereo not drawn),56
CC1=C([N+](=O)[O-])C(c2ccccc2)C2=C(N1)c1ccccc1C2=O (stereo not drawn),113
Cc1ccc(/C=C2/NC(=O)N(c3ccccc3)C2=O)o1,-105*
Cc1cc2ncc(-c3ccc(Cl)cc3)c(N)n2n1,-117*
CC(C)CC(=O)NC(=S)Nc1ccc(Cl)cn1,-68*
Clc1cc(Cl)c2nc(N3CCCCC3)sc2c1,-152*
SMILES,aSyn 5UTR act
O=C(Nc1ccc(N2CCCC2=O)cc1)c1cccc(F)c1,-98*
CCN(CC)c1ccc2cc(NC(=O)CCC(=O)O)c(=O)oc2c1,120
CC1CCCN(c2ncnc3c2cnn3-c2ccccc2)C1 (stereo not drawn),61
Cc1ccc(C=Nc2ccccc2C(N)=O)o1,-154*
CC1Cc2cc(/C=C3/SC(=S)N(C)C3=O)ccc2O1 (stereo not drawn),-86*
CCn1cnc2cc(NCc3ccc(C)cc3)ccc21,-128*
O=C(Nc1ccc(F)cc1)Nc1ccccc1F,-180*
O=C(N/N=C\c1cc(Cl)ccc1O)c1ccc(S(=O)(=O)N2CCCCC2)cc1,113
COc1ccccc1C(=O)Nc1ccc(NC(=O)c2ccco2)cn1,-80*
N#C/C(=N\Nc1ccccc1)C(=N)N1CCCCC1,-78*
O=C(O)c1cc(-c2c[nH]c3ccccc23)nc2cc3ccccc3cc12,-66*
COC(=O)c1ccc(CSC2=NCCS2)cc1,-83*
CC1(c2ccc([N+](=O)[O-])cc2)Nc2ccccc2S1 (stereo not drawn),-83*
CCOc1ccc(S(=O)(=O)Nc2cc(OC)ccc2OC)cc1,81
CCCCn1cnc2c(cnn2-c2ccc(Cl)cc2)c1=O,-109*
CCCC(C)NC(=O)c1cccc(Oc2ccccc2)c1 (stereo not drawn),-64*
Cc1cc(C)c(C#N)c(SCC(=O)Nc2nonc2N)n1,-87*
OCCCNc1c2ccccc2nc2ccccc12,-155*
Cc1ccc(-c2nnc(-c3ccccc3)o2)cc1,-77*
N#Cc1ccccc1NC(=O)COC(=O)c1ccc2c(c1)OCCO2,-130*
CN(c1ccccc1)c1ccc(/C=N/N2CCOCC2)cc1,-156*
Cc1ccc2nc(Cl)c(-c3ccccc3)cc2c1,74
CC(C)(C)c1ccc(OCc2ccc(C(=O)N/N=C/c3ccc([N+](=O)[O-])cc3)o2)cc1,-138*
CN1C(=O)/C(=C/C=C2\SCCN2C)N(C)C1=S,-177*
CC(=O)Nc1ccc(S(=O)(=O)N(Cc2cccnc2)Cc2cc3ccc(C)cc3[nH]c2=O)cc1,60
SMILES,aSyn 5UTR act
CCOC(=O)c1sc(=NC(=O)c2c(F)cccc2F)n(C)c1C,-103*
N#C/C(=C/c1ccc(N2CCOCC2)o1)C(=O)Nc1ccccc1,-152*
COc1ccc(-c2nc3ccc([N+](=O)[O-])cc3[nH]2)cc1,-63*
COc1ccccc1-n1cnc2sc(-c3ccccc3)cc2c1=O,-142*
COc1cc(/C=N/NC(=S)NC2CC3CC2C2C=CCC32)ccc1O (stereo not drawn),-116*
CCN(CC)S(=O)(=O)c1ccc2nc(NC(=O)c3cccs3)sc2c1,-104*
COc1ccc(COc2cccc(C=O)c2)cc1,-69*
O=C(COC(=O)c1ccc2c(c1Cl)C(=O)c1ccccc1C2=O)NC1CC1,-66*
Cc1cc(=O)[nH]c(N/N=C/c2ccc(-c3ccc(F)cc3)o2)n1,-70*
CCCCC(=O)NC(c1ccccc1)c1ccc2cccnc2c1O (stereo not drawn),68
